Measurements taken from the supplement of paper PMC6555819.

What was measured:
Experiment in all cases: PBM binding z-score (relative to random genomic background probes); higher = stronger binding; sequences stand for … in GC…GCGATTGACAGCGTAGAATGAAGG
[1] = test system: RARb homodimer (NR concentration 270 nM)
How it was run: (§1)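 Ligand-free nuclear receptor dimers were applied to custom Agilent 4×180K protein-binding microarrays whose double-stranded probes carried direct-repeat seeds, single-nucleotide variants, half-site ablations and random human genomic background sequences in 34-nt variable regions. Incubation lasted 1 h. Binding z-scores were computed against the random background probes from regression-normalized fluorescence.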

[2] = test system: RARg:RXRa (NR concentration 270 nM, RXRa partner concentration 90 nM)
How it was run: as §1

[3] = test system: RARg homodimer (NR concentration 270 nM)
How it was run: as §1

[4] = test system: RXRa DBDmut IVT, anti-RXR (DBD mutation: RXRa K156A/R161A, NR concentration 90 nM)
How it was run: as §1

[5] = test system: RXRa homodimer (NR concentration 180 nM)
How it was run: as §1

[6] = test system: THRa:RXRa (NR concentration 90 nM, RXRa partner concentration 90 nM)
How it was run: as §1

[7] = test system: THRa homodimer (NR concentration 90 nM)
How it was run: as §1

[8] = test system: VDR:RXRa (NR concentration 270 nM, RXRa partner concentration 90 nM)
How it was run: as §1

[9] = test system: VDR homodimer (NR concentration 270 nM)
How it was run: as §1

Row | Sequence | PBM binding z-score [1] | PBM binding z-score [2] | PBM binding z-score [3] | PBM binding z-score [4] | PBM binding z-score [5] | PBM binding z-score [6] | PBM binding z-score [7] | PBM binding z-score [8] | PBM binding z-score [9]
1 | TAGACAGGGTCAAAGGCCAGAGTACGAATGTCGA | 3.3 | 5.52 | 4.86 | 2.49 | 6.9 | 3.23 | 0.292 | 4.73 | 2.18
2 | CGATCTAGGTCATCCAGGACAGTGAATACATTGA | 3.01 | 4.03 | 4.66 | 2.18 | 2.71 | 3.78 | 2.35 | 4.67 | 2.06
3 | TCATATAGGAAAAGGTGAAAGTCGAACGATATGA | 1.17 | 1.38 | 1.12 | 1.03 | 1.86 | 0.964 | -0.616 | 0.862 | 0.135
4 | TCATATAGGTAAACAGGAGAAAGTCCGTAAGTTA | -0.0173 | 0.0941 | 0.0897 | 1.4 | 0.771 | 0.0424 | -0.0606 | 0.716 | 0.309
5 | ACAGACAGGTGATGAAGGTAACTCAAGCTATCAT | 0.13 | 0.288 | 0.537 | -0.0436 | 0.166 | 0.289 | -0.0849 | 0.0355 | -0.318
6 | GCTAGTTGGTCAGTAAAAGGTCAAACACCGGTCG | 5.05 | 5.65 | 4.86 | 0.64 | 5.59 | 3.51 | 1.2 | 4.29 | 1.98
7 | AGTCAAAGTTCAGGACGAGGTAACGGAAAGCACG | 3.17 | 4.69 | 4.86 | 2.73 | 2.96 | 3.79 | 1.74 | 2.86 | 1.79
8 | ATCTCTAGGTAAAGATTGTTCAGTGAATGCAAAT | 0.0182 | -0.0248 | 0.361 | 0.286 | -0.291 | 0.472 | 0.375 | 0.327 | 0.0196
9 | CGTCCAAGGTCAAAGCTCAGTGAAGAGATGACGG | 3.72 | 5.9 | 6.4 | 3.56 | 5.49 | 3.63 | 2.02 | 3.77 | 2.15
10 | CGTCCAAAGTCAGAGAGGTCAGTGAATGCCGAGT | 4.21 | 2.98 | 3.26 | 1.16 | 2.65 | 2.72 | 0.954 | 4.38 | 2.12
11 | CGCCCAAGGTCAAGGTCAGTGAAAGAGACTCGAA | 5.33 | 6.54 | 7.08 | 3.25 | 6.2 | 4.42 | 3.53 | 4.61 | 2.96
12 | CGTCAAAGTTCAACTAAGGTAACGTACAGCACGC | 4.47 | 6.1 | 6.82 | 4.86 | 5.14 | 5.27 | 2.13 | 4.64 | 4.15
13 | GGAACGAGGGCAAGTAGATAGCAGAGTTTGATGG | 1.26 | 1.3 | 1.91 | 1.7 | 0.888 | 0.882 | -0.115 | 0.536 | 1.29
14 | GATGCTAGGTCAACTGATGGTCAGCTAAAGCTCG | 3.45 | 5.12 | 5.33 | 1.06 | 2.84 | 2.98 | 0.992 | 1.69 | -0.0193
15 | CAAACTAGGTCAAAGGTCAAATTCGAGCCAACCA | 4.86 | 8.92 | 7.49 | 3.06 | 10.2 | 4.77 | 1.67 | 6.75 | 3.08
16 | TCATATAGGTAAACAGGTGAAAGTTCGTAAGTTA | 1.49 | 1.11 | 0.601 | 1.62 | 2.31 | 1.4 | 0.587 | 1.98 | 1.55
17 | CCAGACAGGGGAGAAGGTAACTCAGCCTCGATTA | -0.0846 | -0.296 | -0.226 | 0.218 | -0.357 | -0.218 | -0.17 | -0.544 | -0.316
18 | CAAACTAGGTCAAGGTTAAAGTCGGTTTGTGCCA | 3.76 | 4.29 | 5.18 | 1.95 | 3.67 | 3.56 | 1.82 | 3.2 | 1.79
19 | TTACCAAGGTGAGCTGAGGTCGTTGAGCCAACTC | 1.75 | 1.39 | 0.933 | -0.158 | 1.48 | 4.77 | 2.04 | 4.29 | 1.96
20 | TGTCAAAGTTCAAACGTAACGTAAGTATCCACAC | 3.89 | 5.71 | 6.15 | 4.86 | 5.15 | 2.12 | -0.319 | 4.68 | 4.63
21 | TCTTCTAGATCAAGCAGGTTAAGAAAGCCTGAGT | 0.111 | 0.248 | -0.0717 | 0.841 | 0.526 | 0.295 | -0.392 | 0.623 | 0.0619
22 | CCAGACAGATGAAAGGTAACTCAGTCTGGTACGC | 0.123 | 0.253 | 0.272 | -0.0479 | 0.612 | 0.108 | -0.299 | 0.208 | 0.123
23 | TCTTGTAGATCAAGCAGGTTCAGAAAGCCTGAGT | -0.055 | -0.213 | -0.414 | 0.872 | 0.0665 | 0.613 | -0.659 | 1.93 | 2.13
24 | TCAGACAGGTGAAGGTAATTCAGGTACGCAGTCG | 0.916 | 0.717 | 0.626 | 1.5 | 1.08 | 1.81 | 0.574 | 1.1 | 0.38
25 | ACAGACAGGTGATTGAAGGTAACTCAGCTGGACG | -0.184 | 0.204 | 0.419 | -0.0738 | 0.195 | 1.92 | -0.247 | -0.21 | -0.308
26 | AGAATGAGGCTAAGATCAGGGAAACAGAATACAT | 0.17 | 0.222 | 0.265 | -0.309 | -0.046 | 0.533 | 0.04 | -0.231 | -0.208

Row | Sequence | PBM binding z-score [1] | PBM binding z-score [2] | PBM binding z-score [3] | PBM binding z-score [4] | PBM binding z-score [5] | PBM binding z-score [6] | PBM binding z-score [7] | PBM binding z-score [8] | PBM binding z-score [9]
27 | TCTAGCAGGCCAGAGGGTCACTCAGGAGGTACGG | 2.75 | 2.62 | 1.67 | 0.0347 | 2.54 | 1.74 | -0.132 | 1.56 | 0.271
28 | ATCACTAGGTAAAGTTCAGTGAAAGATCGATAGA | 2.57 | 2.32 | 2.39 | 1.44 | 1.55 | 1.24 | 0.158 | 1.21 | 2.29
29 | ATCTCTAGGCAAGACTCAGTTCAGTGAAGAACGC | 0.298 | -0.279 | 0.0763 | 0.109 | -0.365 | 0.205 | 0.122 | -0.0651 | 1.01
30 | CTCGAAAGGTCGTGCTCAGCTGAGTATACCAAAC | 2.34 | 4.28 | 3.82 | 2.32 | 4.89 | 2.19 | -0.199 | 3.17 | 0.89
31 | ACTAGCAGGCCAAGTTTGGGTCACTCAAACAAAG | 2.42 | 2.46 | 1.72 | -0.26 | 0.865 | 2.54 | 0.952 | 0.525 | 0.495
32 | TTACCAAGGTGAGCTGAGGTCGTTGTTCCAACTC | 1.84 | 1.31 | 0.592 | 0.437 | 1.42 | 4.75 | 2.02 | 4.15 | 2.12
33 | GGAACGAGTGCAAGTTGATAGCAGAGTTTGATGG | -0.0389 | -0.00885 | 0.227 | 3.42 | 0.155 | -0.241 | -0.787 | 0.646 | 2.87
34 | TTTATTAGTTGATTAGGGCAACCGAAACAGCGGA | 0.918 | 0.811 | 0.769 | 0.442 | 0.586 | 0.999 | 0.89 | 0.643 | 0.951
35 | AATACATGGTCATCGTAGGCCAGAGTACGCACAG | 0.899 | 0.696 | 1.26 | -0.177 | 0.994 | 1.25 | -0.339 | 0.347 | 0.322
36 | CGTCAAACTTCAAGGTAACGTAACAGAAAGCAGC | 0.274 | 0.163 | 0.537 | 0.306 | 0.376 | 1.73 | 1.11 | 0.0642 | -0.0172
37 | CGTCCAAGGTCAGCAGGTCAGTTAAAGCGACGTG | 5.1 | 6.48 | 7.2 | 2.34 | 5.18 | 4.27 | 2.96 | 4.23 | 1.71
38 | GGTCGGAGGACAAGGTCAGAGCTTTGTCCGTAGA | 3.33 | 3.31 | 4.24 | 0.467 | 2.46 | 3.12 | 1.85 | 1.78 | 0.993
39 | CCTGCTAGCTCAATGGTCAGCTAAAGCAGCTCGC | 0.464 | -0.547 | -0.75 | 0.0586 | -0.756 | -0.535 | -0.555 | -0.686 | -0.94
40 | TTACCATGGTGAAAGGTCGTTGATGCACGCCTTG | 2.03 | 2.17 | 1.04 | 0.434 | 3.19 | 1.64 | 0.0302 | 2.11 | 1.19
41 | ATCGAAAGGTCGTGCGGTGAGTATACAGAAAGGC | 2.65 | 4.48 | 4.28 | 1.56 | 4.78 | 2.51 | -0.0433 | 3.46 | 1.31
42 | CCTCGGAGGACAACAGGAGGTCGGAGCTGCCAGA | 1.42 | 1.08 | 1.36 | 0.0321 | 0.223 | 1.35 | 0.0235 | -0.0445 | 0.16
43 | TGAATGAGGTTAAAGATCAGGCAACGTGGCGTCG | 0.653 | 2.44 | 1.16 | 1.02 | 3.63 | 2.71 | 0.312 | 1.88 | 0.286
44 | CCTTACGGGTCACTCCAGGTTAAAGCATCGGAGT | 3.23 | 4.68 | 4.54 | 1.13 | 4.65 | 5.26 | 0.483 | 4.34 | 1.41
45 | CCAGACAAGTGAGAAGGTAACTCAGCCTCGATTA | 0.174 | 0.0341 | 0.205 | 0.366 | 0.108 | 0.152 | 0.461 | 0.143 | 0.281
46 | TAGCCTAGGTCATCCAGGGGCCAGTATAGAAAGC | 3.71 | 6.41 | 5.07 | 0.731 | 2.94 | 3.55 | 0.878 | 3.1 | 0.913
47 | ATCGAACGGTCGAAGGTGAGTATACCCACCCGAA | 0.62 | 0.884 | 0.957 | -1.05 | 0.717 | -0.016 | -0.481 | -0.202 | -0.147
48 | CTACCAAGGTGAAGAAGGTCGTTGATTACTATTC | 1.74 | 1.35 | 1.07 | 0.727 | 1.34 | 2.13 | 0.885 | 4.25 | 1.34
49 | GCAGACAGGTGAAACGCAGGTAACTCTGGGTGGC | -0.101 | 0.724 | 0.0252 | -0.652 | 0.337 | 0.963 | -0.802 | -0.545 | -0.811
50 | ACTTACGGGTCAACGAGGATATAGCACGCGTATA | 2.74 | 5.35 | 4.72 | 2.12 | 5.48 | 3.55 | 0.687 | 6.51 | 2.15
51 | TCTTGTAGATCAATAGAGGTTAAGATAGTGCGCT | 1.21 | 0.947 | 0.501 | 0.749 | 1.75 | 2.51 | -0.429 | 1.65 | 0.0861
